# Screening results from PubChem BioAssay.
# Most compounds without a hit are left out; they make up all but 1.3% or so of the library.
# TRPML1 agonist: human mucolipin-1 channel agonism | Q9GZU1 | TRPML1-expressing cells, Ca2+ dye fluorescence, FDSS | activation, % (no concentration beside the values) | 410,000 tested, 0.12% active | AID 624414; in the data active = activation above about 50%; inconclusive = mostly about 30% to 49%
#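 Kinetic FDSS Ca2+ read in Tet-induced TRPML1-DL cells (ABD Ca8 dye plus quencher, 45-90 min RT loading): baseline, then compound, then 110 s agonist window; EC80 agonist 54-4 at 4uM final added afterwards for a 110 s antagonist window.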
# TRPML1 blocker: blocks the human TRPML1 channel | Q9GZU1 | activity change, negative = inhibition, % (concentration not given with the values) | 390,000 tested, 0.02% active | TRPML1-inducible cells, Ca2+ dye fluorescence, FDSS; active compounds read low; inhibition of EC80 agonist-evoked calcium signal; in the data active = activity change below about -50%; inconclusive = between about -30% and that limit;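 note: stimulus is agonist 54-4 at its EC80 concentration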
#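 Calcium fluorescence in TRPML1-DL cells induced overnight with Tet: a 110 s read after compound pin addition, then a 110 s antagonist read after challenge with 54-4 at 4 uM final (EC80).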
# 12-LOX inh: inhibitors of human 12S-lipoxygenase ALOX12; P18054; purified 12hLO, xylenol orange hydroperoxide absorbance; Potency, µM (highest dose often 108 µM), most hits filed as inhibitors; 580,000 tested, 1.1% active; AID 1671190
# Target sequence (P18054 whole entry, looked up): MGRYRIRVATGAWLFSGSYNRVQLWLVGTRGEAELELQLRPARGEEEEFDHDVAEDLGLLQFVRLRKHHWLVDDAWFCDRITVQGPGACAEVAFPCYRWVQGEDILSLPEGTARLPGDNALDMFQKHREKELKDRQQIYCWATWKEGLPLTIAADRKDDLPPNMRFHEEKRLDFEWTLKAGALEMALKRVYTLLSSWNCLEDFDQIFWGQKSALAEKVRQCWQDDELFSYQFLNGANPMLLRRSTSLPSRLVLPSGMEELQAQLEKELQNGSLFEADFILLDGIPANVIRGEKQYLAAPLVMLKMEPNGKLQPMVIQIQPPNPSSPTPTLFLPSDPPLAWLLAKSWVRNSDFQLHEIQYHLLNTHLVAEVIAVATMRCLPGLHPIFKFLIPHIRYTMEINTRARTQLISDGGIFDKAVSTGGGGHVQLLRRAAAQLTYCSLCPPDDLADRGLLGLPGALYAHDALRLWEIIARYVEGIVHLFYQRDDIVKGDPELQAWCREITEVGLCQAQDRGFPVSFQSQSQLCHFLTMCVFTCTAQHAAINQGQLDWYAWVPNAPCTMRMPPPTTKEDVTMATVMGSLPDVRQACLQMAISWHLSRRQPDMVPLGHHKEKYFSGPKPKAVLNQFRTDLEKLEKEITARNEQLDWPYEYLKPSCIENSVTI
#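 Hydroperoxide product was detected by ferrous iron/xylenol orange as the 573 to 405 nm absorbance ratio. Arachidonic acid at 40 uM (final) was turned over for 30 min at room temperature by 150 nM human 12hLO, pH 7.0 Hepes buffer, after 15 min compound preincubation.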
# GRP78 ERSR act: induces the endoplasmic reticulum stress response in human glioma cells; U87-MG GRP78 promoter luciferase reporter, 16 h; Potency, µM, most hits filed as activators; 420,000 tested, 0.02% active; note: series mostly up to about 76 µM; nearly all actives have a fitted effect of over 35% in size
#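 ERSR induction read as luciferase luminescence (Bright-Glo, 10 min at room temperature) in stably transfected human U87-MG glioma cells exposed to compounds for 16 h, using GRP78 as sensor.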
# Vif-APOBEC3F blk: blocks the Vif interaction with APOBEC3F. AID 602313. HeLa A3F-eYFP + Vif (tagged APOBEC3F with the HIV-1 protein that degrades it), YFP fluorescence increase. Potency, µM (titrated, usually from 46.1 µM). 390,000 tested, 0.2% active; note: nearly all actives have a fitted effect of over 65% in size
#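 Fluorescence increase (Ex 488/Em 500-530) after overnight compound treatment at 37 deg C flags inhibition of Vif-driven A3F-eYFP loss in stable HeLa A3F-eYFP/Vif cells seeded overnight beforehand.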
# Vif-APOBEC3G blk: inhibitors of Vif-APOBEC3G interaction. Potency, µM (series often up to 46.1 µM), most hits filed as inhibitors. 410,000 tested, 0.076% active. HeLa A3G-eYFP + Vif (tagged APOBEC3G with the HIV-1 protein that degrades it), YFP fluorescence, overnight; note: nearly all actives have a fitted effect of over 60% in size
#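 HeLa cells stably expressing Vif and C-terminally eYFP-tagged A3G, seeded overnight at 37 deg C, then exposed to compound by pintool overnight at 37 deg C. Rise in yellow fluorescence (Ex 488/Em 500-530, Acumen) marks blocked Vif-driven A3G degradation.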
# Hits are given with their value; 0 = inactive; ? = inconclusive; - = no result shown; ! = a repeat was not active. Unless noted, calls come from the whole dose curve; as a rule, active = well fitted curve in the direction sought with a large enough effect; inconclusive = small, poorly fitted or top-dose-only effect, or another doubt; inactive = no such curve, though single readings can be large; an effect the other way counts as inactive or inconclusive.
SMILES,TRPML1 agonist,TRPML1 blocker,12-LOX inh,GRP78 ERSR act,Vif-APOBEC3F blk,Vif-APOBEC3G blk
O=C1/C(=C/c2ccc(Cl)cc2)SC(=S)N1CCC(=O)N1CCCCC1CCO (stereo not drawn),0,0,0,0,0,0
O=C(NS(=O)(=O)NC(=O)c1ccccc1)c1ccccc1,-,-,11.2µM,-,-,-
COc1ccc(/C=C(/C#N)c2nc3ccccc3[nH]2)cc1C,-,-,0,-,-,-
CC(C)c1ccc(C2CC(c3ccc(Br)cc3)=NN2C(N)=S)cc1 (stereo not drawn),0,0,44.7µM,0,0,0
c1ccc(Nc2nc(NCc3ccco3)c3ccccc3n2)cc1,0,0,?,0,0,0
Nc1ccccc1C=C1Cc2ccccc2C1=O,0,0,0,0,6.31µM,?
CCCCn1c(=O)[nH]c2nc3cc(NC(C)=O)ccc3nc2c1=O,0,0,0,0,0,0
COc1cccc(-c2ocnc2C(=O)NCc2ccccc2C)c1,-,-,0,-,-,-
Oc1ccc(Nc2nc(-c3ccccc3F)nc3ccccc23)cc1,-,-,17.8µM!,0,0,0
COc1ccc(-n2cnc(=S)[nH]c2=S)cc1,0,0,22.4µM,0,?,0
C/C(=N\NC(=O)c1cc2c(s1)CCC(C)C2)c1ccc[nH]1 (stereo not drawn),0,0,0,0,0,0
CCc1nnc(NC(=O)c2cc(-c3ccc(C)o3)nc3ccccc23)s1,0,0,6.3µM,0,0,0
COCc1nnc(NC(=O)CCn2ccc3cc(Br)ccc32)s1,-,-,0,-,-,-
S=c1[nH]c(-c2ccccc2)cn1/N=C/c1cccs1,0,0,0,0,0,0
O=C(CNC(=O)c1ccccc1Cl)N/N=C/c1ccc2c(c1)OCO2,0,0,0,0,0,?
COc1ccc(C(=O)N[C@@H]2CN(Cc3ccccc3)C[C@H]2CO)cn1,-,-,0,-,-,-
CCc1ccc(C(=O)C(C)n2cnc3c2c(=O)n(C)c(=O)n3C)cc1 (stereo not drawn),-,-,0,-,-,-
O=C(/C=C/c1ccco1)N(Cc1cccs1)Cc1cccs1,-,-,8.91µM,-,-,-
O=C(Nc1nccs1)c1cc(-c2ccccc2)nc2ccccc12,0,0,0,0,0,0
CCOC(=O)c1oc2ccccc2c1CN1CCN(C)CC1,0,0,35.5µM,0,0,0
CNc1nc(NCc2ccco2)c2ccccc2n1,70,-,-,0,-,0
COc1ccc(C2CC(C)=NN2c2nc(-c3ccc(F)cc3)cs2)cc1OC (stereo not drawn),-,-,0,-,-,-
S=C(Nc1ccccn1)c1ccccn1,0,0,4.47µM,0,0,?
Cc1cc(-c2ccc(C(C)C)c(S(=O)(=O)N3CCOc4ccccc43)c2)on1,138.7,0,0,0,0,0
CCCCn1c(-c2csc(CC)c2)n[nH]c1=S,0,0,50.1µM,0,0,0
SMILES,TRPML1 agonist,TRPML1 blocker,12-LOX inh,GRP78 ERSR act,Vif-APOBEC3F blk,Vif-APOBEC3G blk
Oc1ccc(Nc2nc(-c3ccccc3O)nc3ccccc23)cc1,0,0,28.2µM!,0,0,?
CC1CCc2sc(C(=O)N/N=C3/CCCCc4ccccc43)cc2C1 (stereo not drawn),-,-,1.3µM,-,-,-
CCN(CC)c1ccc2cc(C(=O)NCc3ccc(F)cc3)c(=N)oc2c1,-,-,0,-,-,-
S=c1[nH]c(-c2ccccc2)cn1/N=C/c1cccnc1,0,0,?,0,0,0
CC1(c2ccccc2)N(Cc2ccccc2)C(=O)OC12CCN(Cc1c[nH]c3ccccc13)CC2 (stereo not drawn),-,-,45µM,-,-,-
CN1C[C@H](C(=O)Nc2cccc(F)c2)C[C@H]1c1cccc(C(F)(F)F)c1,-,-,20µM,-,-,-
COCCN1Cc2ccc(NCC(C)C)nc2C(C)(C(=O)Nc2cccc(F)c2)C1 (stereo not drawn),-,-,0,-,-,-
CS(=O)(=O)Nc1ccc(NC(=O)c2cc(-c3cccs3)on2)cc1,-,-,0,-,-,-
CCCN1CCc2c(sc(NC(=O)c3ccc(S(=O)(=O)N(C)c4ccccc4)cc3)c2C(N)=O)C1,0,0,-,0,6.31µM,?
Cc1ccc2nc(/C(C#N)=C/c3cccc(Br)c3)[nH]c2c1,0,0,?,0,?,0
CCCCN(C)S(=O)(=O)N(C)Cc1ccc2c(c1)OCCO2,-,-,0,-,-,-
N#CC(C#N)=C1C=CC=CN1/C(=C\c1ccco1)C(=O)c1ccccc1,0,0,0,0,20µM,?
O=C(Nc1ccccc1Br)c1cc(-c2cccnc2)nc2ccccc12,-,-,0,-,-,-
O=[N+]([O-])CC(=Nc1ccc(Cl)cc1)N/N=C\c1oc(O)c2ccccc12,0,0,4µM,0,0,0
CCC(C(=O)N1CCC(c2n[nH]c(=O)n2Cc2ccc(OC)cc2)CC1)c1ccccc1 (stereo not drawn),-,-,35.5µM,-,-,-
Cc1ccc(C2=C(O)C(=O)C(c3ccc(C)cc3)=C(O)C2=O)cc1,0,0,1.12µM,0,0,0
O=C(O)CCCN1C(=O)/C(=C\c2ccc(-c3nc4ccccc4s3)o2)SC1=S,-,-,39.8µM,0,0,0
Cc1ccc(-c2c(NC(=O)c3ccco3)n(-c3ccc(C)cc3)nc(C)c2=O)cc1,-,-,0,-,-,-
COc1ccc(CNC[C@H]2O[C@H](Cc3cc(-c4ccccc4)on3)CC[C@@H]2O)cc1,-,-,0,-,-,-
O=C1COc2ccc(C(=O)COC(=O)c3cc(Br)ccc3Cl)cc2N1,-,-,0,-,-,-
Cc1nn(-c2ccc(C(F)(F)F)cc2)c(C)c1[C@@H]1C=C[C@@H](NC(=O)NC(C)C)C1,-,-,11.2µM,-,-,-
Cc1nn(C)c2c1c(-c1ccccc1)cc(=O)n2CC(=O)NC(C)c1ccccc1 (stereo not drawn),0,0,44.7µM,0,0,0
Cc1ccc(-c2cc(C(=O)Nc3ccc(F)cc3)c3ccccc3n2)o1,-,-,3.2µM,-,-,-
COc1ccc(Br)cc1CSC(=N)N,0,0,?,0,0,0
CCNC(=S)NNC(=S)NCC1CCCO1 (stereo not drawn),-,-,0,-,-,-
SMILES,TRPML1 agonist,TRPML1 blocker,12-LOX inh,GRP78 ERSR act,Vif-APOBEC3F blk,Vif-APOBEC3G blk
COc1ccc(C(=O)COC(=O)C(CC(=O)c2ccccc2)Nc2ccccc2OC)cc1 (stereo not drawn),-,-,0,-,-,-
COC(=O)c1ccc2nc(-c3ccco3)c(Cc3cccc(Cl)c3)n2c1,0,-,16µM,-,-,-
Cc1[nH]n2c(=O)cc(-c3ccc(Cl)cc3)nc2c1-c1ccc(F)cc1,-,-,22µM,-,-,-
COc1ccc(-c2nn3c(C4CCCCC4)nnc3s2)cc1OC,0,0,?,0,0,0
CC(C)Oc1ccc(C(CCNCc2ccc(O)cc2)c2ccccc2)cc1 (stereo not drawn),-,-,39.8µM,0,0,0
CCN(CC)c1ccc2cc(C(=O)c3cccs3)c(=O)oc2c1,84.3,-,?,0,-,?
COc1ccccc1/C=C1\Cc2ccccc2C1=O,0,0,0,0,0,0
CCCNC(=O)NCC12CC3CC(CC(C3)C1)C2,-,-,0,-,-,-
COc1ccc(/C=N/NC(=O)c2cccnc2)cc1CSc1ccccn1,0,0,0,0,0,7.1µM
